The test system of this assay is Trichoderma virens ATCC 9645. Kind of assay: growth yield (OD600) relative to untreated control; higher = less growth inhibition. The settings on record: compound concentration: 100 uM. Put shortly: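 For each 96-well plate, 100 μl aliquots were prepared with Trichoderma virens ATCC 9645 spores suspended at 15,000 spores ml^−1 in potato dextrose broth. The spores had been harvested from potato dextrose agar plates after 7 days. Library compounds were present at 100 μM final, some wells also receiving a biocide at 200 ng ml^−1, and plates were grown at 30 °C with OD600 read on a BioTek EL800 at 40 h and 72 h. Reported growth, relative to the control lacking both agents, is the mean of duplicate screens.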

The results in this text go back to the supplement of paper PMC8007513.

Where a name gives a salt, the structure may show the parent alone. ± gives the standard error. In all, about 1,300 compounds went through this assay and about 75 (6%) showed an effect of 50% or more. What follows is part of a selection rich in strong results, with near analogues and random picks from the rest.

Consider `CN(C)CCOC(c1ccc(Cl)cc1)c1ccccn1` (stereo not given) [Carbinoxamine maleate salt], for which the growth yield runs as follows: (40 h) 97.7 ± 4.3%; (72 h) 97.8 ± 2.6%.

Regarding `CN(C)[C@@H]1C(O)=C(C(=O)NCNCCCC[C@H](N)C(=O)O)C(=O)[C@@]2(O)C(O)=C3C(=O)c4c(O)cccc4[C@@](C)(O)[C@H]3C[C@@H]12` [Lymecycline], the growth yield (40 h) was determined as 82.1 ± 2.7% and the growth yield (72 h) is 73.83 ± 0.63%.

For `CN(Cc1ccc(C(C)(C)C)cc1)Cc1cccc2ccccc12` [Butenafine Hydrochloride], the growth yield reads like this: (40 h) 2.06 ± 1.4%; (72 h) 1.99 ± 1.1%.

Regarding `O=c1[nH]c(=O)n([C@H]2C[C@H](O)[C@@H](CO)O2)cc1F` [Floxuridine], the growth yield reads like this: (40 h) 11.1 ± 3.8%; (72 h) 46.3 ± 9.3%.

Take `CCC1(c2ccccc2)NC(=O)N(C)C1=O` (stereo not drawn) [Mephenytoin]: the growth yield reads like this: (40 h) 110 ± 4.9%; (72 h) 102 ± 4.5%.

`CN[C@@H]1[C@H](O[C@H]2[C@H](O[C@H]3[C@H](O)[C@@H](O)[C@H](N=C(N)N)[C@@H](O)[C@@H]3N=C(N)N)O[C@@H](C)[C@]2(O)C=O)O[C@@H](CO)[C@H](O)[C@H]1O` [Streptomycin sulfate]: the growth yield reads like this: (40 h) 103 ± 1.3%; (72 h) 104.35 ± 0.1%.

Molecule `O=c1oc2ccccc2c(O)c1Cc1c(O)c2ccccc2oc1=O` [Dicumarol] registered a growth yield (40 h) of 94 ± 0.95% and a growth yield (72 h) of 92.4 ± 0.94%.

Take `CCOC(=O)N1CCC(=C2c3ccc(Cl)cc3CCc3cccnc32)CC1` [Loratadine]: the growth yield runs as follows: (40 h) 19.2 ± 12%; (72 h) 73.6%.

With `NS(=O)(=O)c1cc(C2(O)NC(=O)c3ccccc32)ccc1Cl` (stereo not given) [Chlorthalidone], the growth yield by setting is: (40 h) 102 ± 3.6%; (72 h) 105 ± 3.7%.

On to `CCN(Cc1ccncc1)C(=O)C(CO)c1ccccc1` (stereo not drawn) [Tropicamide], for which the growth yield reads like this: (40 h) 99.6 ± 1.8%; (72 h) 102 ± 1.1%.

As to `C[C@H]1c2cccc(O)c2C(=O)C2=C(O)[C@]3(O)C(=O)C(C(N)=O)=C(O)[C@@H](N(C)C)[C@@H]3[C@@H](O)[C@@H]21` [Doxycycline hydrochloride], the growth yield by setting is: (40 h) 93.2 ± 1.8%; (72 h) 92.7 ± 2.7%.

As for `COc1cc2nc(N3CCN(C(=O)c4ccco4)CC3)nc(N)c2cc1OC` [Prazosin hydrochloride], the growth yield is 105 ± 5.7% (40 h) and 101 ± 1.4% (72 h).

Consider `CCC(=O)OCC(=O)[C@@]1(OC(=O)CC)[C@@H](C)C[C@H]2[C@@H]3CCC4=CC(=O)C=C[C@]4(C)[C@@]3(Cl)[C@@H](O)C[C@@]21C` [Beclomethasone dipropionate], for which the growth yield is, setting by setting: (40 h) 103 ± 7.8%; (72 h) 98.7 ± 3%.

In turn, `CCSc1ccc2c(c1)N(CCCN1CCN(C)CC1)c1ccccc1S2` [Thiethylperazine dimalate] had a growth yield (40 h) of 3.02 ± 0.16% and a growth yield (72 h) of 2.73 ± 0.42%.

Take `O=C(Cn1ccnc1[N+](=O)[O-])NCCO` [Etanidazole]: the growth yield runs as follows: (40 h) 101 ± 2.2%; (72 h) 98 ± 1.9%.

As to `Cc1onc(-c2ccccc2)c1C(=O)N[C@@H]1C(=O)N2[C@@H]1SC(C)(C)[C@@H]2C(=O)O` [Oxacillin sodium], the growth yield is, setting by setting: (40 h) 111 ± 1.6%; (72 h) 105 ± 1.4%.

Take `Cc1c(F)c(N2CCNC(C)C2)cc2c1c(=O)c(C(=O)O)cn2C1CC1` (stereo not given) [Grepafloxacin]: the growth yield was determined as 99.9 ± 1.4% (40 h) and 97.53 ± 0.63% (72 h).

Regarding `O=C1C(CC[S+]([O-])c2ccccc2)C(=O)N(c2ccccc2)N1c1ccccc1` (stereo not given) [Sulfinpyrazone], the growth yield reads like this: (40 h) 102 ± 1.1%; (72 h) 106 ± 2.1%.

Consider `COc1ccc(CN(CCN(C)C)c2ccccn2)cc1` [Pyrilamine maleate], for which the growth yield turned out to be 101 ± 1.1% (40 h) and 103 ± 1.5% (72 h).

For the molecule `O=C(CCCCC(=O)Nc1c(I)cc(I)c(C(=O)O)c1I)Nc1c(I)cc(I)c(C(=O)O)c1I` [Iodipamide], the growth yield worked out at 103 ± 1.1% (40 h) and 101.6 ± 0.32% (72 h).

`Cc1c(N(C)CS(=O)(=O)O)c(=O)n(-c2ccccc2)n1C` [Dipyrone]: the growth yield reads like this: (40 h) 91.7 ± 4.6%; (72 h) 85.68 ± 0.73%.

As for `COc1ccc(-c2cc(=S)ss2)cc1` [Anethole-trithione], the growth yield by setting is: (40 h) 76.4 ± 9.1%; (72 h) 77.5 ± 7.2%.

For the molecule `CN(C)c1ccc(O)c2c1C[C@H]1C[C@H]3[C@H](N(C)C)C(O)=C(C(N)=O)C(=O)[C@@]3(O)C(O)=C1C2=O` [Minocycline hydrochloride], the growth yield runs as follows: (40 h) 95.3 ± 0.64%; (72 h) 97.4 ± 2%.

Molecule `CC(=O)N[C@@H](CC(=O)N[C@@H](CCC(=O)O)C(=O)O)C(=O)O` [Spaglumic acid] yielded a growth yield (40 h) of 101 ± 3.5% and a growth yield (72 h) of 99.5 ± 1.4%.

Take `CN1CCN(CCCN2c3ccccc3Sc3ccc(C(F)(F)F)cc32)CC1` [Trifluoperazine dihydrochloride]: the growth yield is, setting by setting: (40 h) 20 ± 0.95%; (72 h) 63.35 ± 0.42%.

Take `C=CC[N@@+]12CC[C@@]34c5ccccc5N5/C=C6/[C@H]7C[C@H]8[C@@]9(CC[N@@+]8(CC=C)C/C7=C/CO)c7ccccc7N(/C=C(/[C@@H](C[C@@H]31)/C(=C\CO)C2)[C@H]54)[C@@H]69` [Alcuronium chloride]: the growth yield is 66.1 ± 7.6% (40 h) and 65.8 ± 5.3% (72 h).

In the case of `CCC[C@H](N[C@@H](C)C(=O)N1[C@H](C(=O)O)C[C@@H]2CCCC[C@@H]21)C(=O)OCC` [Perindopril], the growth yield reads like this: (40 h) 101 ± 3.5%; (72 h) 96.9 ± 2.5%.

On to `c1ccc2c(CC3=NCCN3)cccc2c1` [Naphazoline hydrochloride], for which the growth yield came out at 101 ± 2.4% (40 h) and 100% (72 h).

Turning to `Cc1cc(N)c2ccccc2[n+]1CCCCCCCCCC[n+]1c(C)cc(N)c2ccccc21` [Dequalinium dichloride], the growth yield is, setting by setting: (40 h) 2.54 ± 1.6%; (72 h) 2.2 ± 1.4%.

Consider `CCCCC(C)(O)C/C=C/[C@H]1[C@H](O)CC(=O)[C@@H]1CCCCCCC(=O)OC` (mixture of isomers) [Misoprostol], for which the growth yield stood at 105 ± 1.3% (40 h) and 109 ± 4.1% (72 h).

Regarding `N=C(N)NCc1cccc(I)c1` [Iobenguane sulfate], the growth yield by setting is: (40 h) 105 ± 1.9%; (72 h) 106 ± 1.1%.

Take `CC1(C)O[C@@H]2C[C@H]3[C@@H]4CCC5=CC(=O)C=C[C@]5(C)[C@H]4[C@@H](O)C[C@]3(C)[C@]2(C(=O)CO)O1` [Desonide]: the growth yield is, setting by setting: (40 h) 109 ± 11%; (72 h) 98.7 ± 6.6%.

As to `COC(=O)C1=C(C)NC(C)=C(C(=O)OCCN(C)Cc2ccccc2)C1c1cccc([N+](=O)[O-])c1` (stereo not given) [Nicardipine hydrochloride], the growth yield reads like this: (40 h) 89.4 ± 5.2%; (72 h) 114 ± 7.8%.

`Cc1c(NC(C)C)c(=O)n(-c2ccccc2)n1C` [Isopyrin hydrochloride]: the growth yield came out at 100.9 ± 0.79% (40 h) and 96.17 ± 0.52% (72 h).

`C[C@]1(Cn2ccnn2)[C@H](C(=O)O)N2C(=O)C[C@H]2S1(=O)=O` [Tazobactam]: the growth yield runs as follows: (40 h) 98.96 ± 0.79%; (72 h) 96.8 ± 1.4%.
